Screening results (PubChem)
Hits are enriched below; roughly 4.8% of the tested compounds scored in any of these assays.
SMARCA2 act: increases SMARCA2 function in MMTV reporter cells | activation, % at 9.1 µM | actives 1% (n = 370,000) | MG213 cells, MMTV-luciferase reporter, dexamethasone, overnight; in the data active = activation above about 7.8%
ssDAF12 agonist: S. stercoralis DAF-12 activation, primary screen | HEK293 ssDAF-12/GRIP1 lit1-tk-luc reporter, luminescence; % of 3 µM dafachronic acid response | activation, % at 6.8 µM | actives 1% (n = 370,000);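 active = activation above the mean over all tested compounds plus 3 SD, cut at about 0.9% in these data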
DAX1 inh-1: DAX1 (NR0B1) inhibition, primary screen. HEK293T StAR-luciferase reporter, SF-1/DAX-1 repression relief. inhibition, % at 6.8 µM. actives 1.1% (n = 370,000);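 active = inhibition above the mean over all tested compounds plus 3 SD, cut at about 3.6% in these data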;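 note: higher inhibition means more luminescence from relief of DAX-1 repression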
DAX1 inh-2: inhibits human nuclear receptor DAX1 | actives 0.99% (n = 340,000) | AID 504766 | HEK293 Gal4-DAX1 luciferase reporter, luminescence | P51843 | inhibition, % at 6.75 µM;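 active = inhibition above the mean over all tested compounds plus 3 SD, cut at about 4.2% in these data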;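 note: inhibition shows as a rise in luminescence from relieved DAX1 repression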
Target sequence (P51843 207-470 limits assumed): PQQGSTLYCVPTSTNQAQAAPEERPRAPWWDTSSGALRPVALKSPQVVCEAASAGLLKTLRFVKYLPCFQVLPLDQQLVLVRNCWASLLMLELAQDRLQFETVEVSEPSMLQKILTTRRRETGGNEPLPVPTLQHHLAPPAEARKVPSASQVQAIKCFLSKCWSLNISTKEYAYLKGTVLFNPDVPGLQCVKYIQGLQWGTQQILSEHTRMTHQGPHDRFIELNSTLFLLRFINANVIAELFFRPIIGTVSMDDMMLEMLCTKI
hcDAF12 agonist: H. contortus DAF-12 activation, primary screen. HEK293 hcDAF-12 lit1-tk-luc reporter, luminescence; 0% DMSO, 100% Δ7-dafachronic acid. activation, % at 6.8 µM. actives 1.4% (n = 370,000). AID 652067;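 active = activation above the mean of all tested compounds plus 3 SD, cut at about 5.5% in these data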
hgDAF-12 ag: activates the H. glycines DAF-12 receptor ligand-binding domain; actives 1.8% (n = 370,000); activation, % at 6.8 µM; HEK293 GAL4-hgDAF12 UAS-luciferase reporter, agonist luminescence; normalized to butyrate control;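 active = activation above a cutoff set at the mean of all screened compounds plus 3 SD, cut at about 10% in these data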
Large screens that a line does not name were inactive.

COc1ccc(NC(=O)CCCC(=O)c2ccccc2)cc1OC	none
Nc1nnc(-c2ccc(Cl)c(Cl)c2)s1	DAX1 inh-2 5.8
Cc1ccc(CN(C)C(=O)CCNC(=O)c2ccc(Cl)cc2)o1	none
O=c1oc(-c2ccc(Br)cc2)nc2ccccc12	ssDAF12 agonist 0.9
Cn1c(NCc2ccccc2F)nc2cc(-c3cccc(Cl)c3)sc2c1=O	none (no result: DAX1 inh-2)
COc1ccc(C(CNc2ccc(C(F)(F)F)cn2)N(C)C)cc1OC (stereo not drawn)	none
CCOc1cc(/C=N/N=C2/NC(=O)C(CC(=O)O)S2)ccc1OCc1ccc(Cl)cc1Cl (stereo not drawn)	none (no result: SMARCA2 act, ssDAF12 agonist, DAX1 inh-1, hcDAF12 agonist, hgDAF-12 ag)
O=C(O)CSc1cc(NS(=O)(=O)c2cccc([N+](=O)[O-])c2)c2ccccc2c1O	ssDAF12 agonist 1.0
COc1ccc(C=O)cc1COc1ccc(F)cc1F	none
CCCCCn1nnc2c(=O)oc3ccccc3c21	ssDAF12 agonist 1.1
O=S(=O)(NCCc1c[nH]c2ccccc12)c1ccc(F)cc1	none
Cc1ccc(Nc2c(-c3ccccn3)nc3cc(C)ccn23)cc1	none
S=C(NCc1ccc(Cl)cc1)OC1CCC12CCC(c1ccccc1)CC2 (stereo not drawn)	none (no result: DAX1 inh-2)
S=C(Nc1ccccc1)Nc1ccc(Br)cc1	DAX1 inh-2 5.7
Cc1ccc(NCc2n[nH]c(=S)n2-c2cccc(Cl)c2)cc1	DAX1 inh-2 4.5
O=C(CNC(=O)c1ccccc1Cl)c1ccccc1	hgDAF-12 ag 12.5
COc1cc(/C=N/NC(=O)C(=O)NCc2ccco2)cc(Cl)c1O	none
CC(=C1C(=O)c2ccccc2C1=O)N1CCc2ccccc2C1	SMARCA2 act 7.9, hcDAF12 agonist 5.7
Cc1ccc(NC(=O)CCCc2ccccc2)nc1	DAX1 inh-1 3.8
CN(c1ccccc1)S(=O)(=O)c1cccc(NC(=O)CCNC(=O)c2ccco2)c1	none
Cn1c(-c2ccccc2Br)n[nH]c1=S	hcDAF12 agonist 5.6
Brc1ccc2nc(-c3ccco3)c(CC3CCCCC3)n2c1	ssDAF12 agonist 1.3 (no result: DAX1 inh-2)
COc1ccc2c(c1OC)C(=O)N(c1ccc(OCc3ccccc3)cc1)C2=O	none
Cc1ccc(NC(=O)Cc2ccc(-c3ccccc3)cc2)nc1	none
CC1Oc2ccccc2C(=O)N(CC(=O)c2ccc3c(c2)OCCO3)C1=O (stereo not drawn)	none
CC(C)CN(C(=O)CN1C(=O)C2CCCCC2C1=O)c1c(N)n(Cc2ccccc2)c(=O)[nH]c1=O (stereo not drawn)	none
O=C(CSCc1ccc(C(=O)O)cc1)Nc1ccccc1	DAX1 inh-2 5.1
Cc1ccc(-c2ocnc2C(=O)Nc2nc(C)cs2)cc1	ssDAF12 agonist 1.9, DAX1 inh-2 5.4
O=C(NCc1ccco1)c1ccc2c(=O)n(-c3ccccc3)c(=S)[nH]c2c1	DAX1 inh-2 4.9
Cc1cc(C(=O)Nc2cc(C(C)(C)C)on2)c(C)o1	DAX1 inh-2 6.3
O=C(NCc1n[nH]c(=S)n1-c1ccc([N+](=O)[O-])cc1)c1ccc(S(=O)(=O)N2CCOCC2)cc1	none
Cc1cccc(NC(=S)N2CCN(S(=O)(=O)c3ccc(F)cc3)CC2)c1	none
O=C(O)/C(=C\c1ccc(-c2ccccc2[N+](=O)[O-])o1)c1ccccc1	ssDAF12 agonist 0.9, hcDAF12 agonist 5.7
O=C(NCc1cccs1)c1noc2c1CCCCC2	hgDAF-12 ag 10
COc1cc(C)c(C(=O)Oc2cc(C)c(C(=O)O)c(O)c2C)c(OC)c1C	DAX1 inh-2 4.3
Cc1cc(=O)oc2cc(NC(=O)CN3C(=O)NC(C)(c4ccccc4)C3=O)ccc12 (stereo not drawn)	none
CC(C)OCC(O)CN1CCN(CCN2C(=O)c3cccc4cccc(c34)C2=O)CC1 (stereo not drawn)	none
CCCCN1C(=O)C(O)=C(C(C)=O)C1c1ccccc1[N+](=O)[O-] (stereo not drawn)	ssDAF12 agonist 0.9
Cc1ccc2nc(C(C)(C)C)c(Cc3ccccc3C(F)(F)F)n2c1	none (no result: DAX1 inh-2)
COc1cc(OC)c2c(-c3cccc(-c4ccc(OC)c(OC)c4)c3)cc(=O)oc2c1	none
O=C(Nc1ccccc1F)Nc1cccc2ccc(O)cc12	hcDAF12 agonist 6.2
Cc1cccc(CSc2nnc(-c3cccs3)n2Cc2ccco2)c1	none
Nc1c(C(=O)NCc2ccc3c(c2)OCO3)nnn1Cc1cccc(F)c1	none
Nc1c2c(nc3ccccc13)CCCC2=O	hcDAF12 agonist 6.5
C=CCn1c(C)cc(C(=O)COc2nncc3ccccc23)c1C	hgDAF-12 ag 13.1
COc1cc(/C=N/N=C(/N)c2nonc2N)cc(Br)c1OCc1ccccc1C	none
COc1ccc(S(=O)(=O)NCC2CCCN(Cc3cccnc3)C2)cc1 (stereo not drawn)	DAX1 inh-2 4.3
O=C(NCCc1nc2ccccc2[nH]1)c1ccc(F)cc1	none (no result: SMARCA2 act, ssDAF12 agonist, DAX1 inh-1, hcDAF12 agonist, hgDAF-12 ag)
Nc1ccc(CCC(=O)N2CCCC2)cc1	none
CCN1CCN(c2ccc(NC(=O)c3ccc4c(c3)OCO4)cc2)CC1	hgDAF-12 ag 12
Cc1cc2nc(C3CCN(C(=S)NCCCOC(C)C)CC3)[nH]c2cc1C	none
COCc1cc(C)nc(OCC(=O)N/N=C/c2ccc(-c3cc([N+](=O)[O-])ccc3C)o2)c1C#N	none
O=C(COc1ccc(S(=O)(=O)N2CCOCC2)cc1)NCc1ccco1	ssDAF12 agonist 1.6
Cc1cc(C)n(-c2cc(C(C)(C)C)nc3c(-c4ccccc4)cnn23)n1	DAX1 inh-2 5.2, hgDAF-12 ag 11
Cc1n(-c2ccccc2)c2ccc(Cl)cc2[n+]1CCO	hgDAF-12 ag 12
Cc1ccc(S(=O)(=O)N2CCC[C@H]2C(=O)OCC(=O)N2CCc3ccccc32)cc1	none
CN(C(=O)COC(=O)c1ccc2ccccc2n1)C1CCCCC1	ssDAF12 agonist 2.1
CC(NC(=O)CN1C(=O)NC(c2ccccc2)(c2ccccc2)C1=O)c1cccs1 (stereo not drawn)	none
CCOc1ccc(N(Cc2nnc3n2CCCCC3)C(=O)Nc2cccc(C)c2)cc1	DAX1 inh-2 6.6
CN(C(=O)c1ccc2nc(N)sc2c1)c1ccccc1	none
O=C(c1ccc(CS(=O)(=O)c2ccccc2)o1)N1CCOCC1	DAX1 inh-2 5.6
COc1ccc(C(=O)/C=C/Nc2ccc(C)cn2)cc1OC	DAX1 inh-1 4.0
COCCN=C1S/C(=C\c2cc(C)n(-c3ccc(F)cc3F)c2C)C(=O)N1C	hcDAF12 agonist 5.7 (no result: SMARCA2 act, DAX1 inh-1, DAX1 inh-2)
COc1ccc(C(=O)NCCCc2ccccc2)cc1	hgDAF-12 ag 10.6 (no result: DAX1 inh-2)
O=C(Nc1ccc(Cl)cc1)C1Cc2c(-c3ccccc3Oc3ccccc3)ccnc2O1 (stereo not drawn)	none (no result: DAX1 inh-2)
